According to PubChem BioAssay (EPA / NIEHS):
Results filed as inconclusive are left out. Where a structure was tested more than once in an assay, its records may differ in their call. The source made the active and inactive calls. The calls were made as follows, unless noted: active = hit-call score of the fitted dose curve at least 0.9, where 1 is the maximum; inactive = score below 0.9.

Experiments:
[1] = BSK_BT_Bcell_Proliferation: Viability Assessment in the BioMAP Diversity Plus: BT Assay for B cell Proliferation (AID 2284227); details: primary human B cells with PBMC
Method in brief: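 Using a human primary B cell–PBMC co-culture, the assay measures total protein by sulforhodamine B absorbance as a gauge of proliferation after 72 h. Analysis followed the positive fitting direction with DMSO as baseline.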

[2] = read-out: Interleukin 6 (IL6), IL6 (gene 3569); test: BSK_BT_xIL6: BioMAP Diversity Plus: BT Assay for Interleukin 6 (IL6) Biomarker Activity (AID 2284228); details: primary human B cells with PBMC
Method in brief: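 Human B cell/PBMC co-culture; secreted IL-6 quantified by Luminex xMAP 24 h after chemical dosing, fitted relative to DMSO. Parallel PBMC viability by Alamar Blue after 1 h pretreatment, 20 ng/mL SEB and TSST-1, 90 h incubation.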

[3] = read-out: Interleukin 17A (IL17A), IL17A (gene 3605); test: BSK_BT_xIL17A: BioMAP Diversity Plus: BT Assay for Interleukin 17A (IL17A) Biomarker Activity (AID 2284229); details: primary human B cells with PBMC
Method in brief: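 Co-culture of human B cells and PBMC, dosed for 24 h in 96-well format. Secreted IL-17A measured with Luminex xMAP; gain-direction fitting against DMSO as baseline.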

[4] = read-out: Tumor necrosis factor (Homo sapiens) (UniProt P01375); test: BSK_BT_xTNFa: BioMAP Diversity Plus: BT Assay for Tumor necrosis factor alpha (TNF-alpha) Biomarker Activity (AID 2284230); details: primary human B cells with PBMC
Method in brief: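 Endpoint derived in the positive direction versus DMSO vehicle. Cells: B cells together with PBMC, exposed 24 h before TNF-alpha in the medium was read on the Luminex xMAP platform.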

[5] = read-out: Vascular cell adhesion molecule 1 (VCAM1), VCAM1 (gene 7412); test: BSK_MyoF_VCAM1: BioMAP Diversity Plus: MyoF Assay for Vascular cell adhesion molecule 1 (VCAM1) Biomarker Activity (AID 2284231); details: primary human lung fibroblasts
Method in brief: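 Primary human lung fibroblasts (BioMAP MyoF system) dosed with chemical, VCAM-1 measured by ELISA 24 hours later. Fitted in the positive direction against DMSO; parallel SRB staining assessed cytotoxicity.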

[6] = read-out: Collagen I, COL1A1 (gene 1277); test: BSK_MyoF_CollagenI: BioMAP Diversity Plus: MyoF Assay for Collagen I Biomarker Activity (AID 2284238); details: primary human lung fibroblasts
Method in brief: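 Primary human lung fibroblasts (MyoF system) treated 24 h; Collagen I quantified by ELISA and fitted in positive direction against DMSO. Parallel SRB total-protein staining assessed overt cytotoxicity.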

[7] = read-out: Collagen III, COL3A1 (gene 1281); test: BSK_MyoF_CollagenIII: BioMAP Diversity Plus: MyoF Assay for Collagen III Biomarker Activity (AID 2284239); details: primary human lung fibroblasts
Method in brief: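 Primary human lung fibroblasts (BioMAP MyoF system) exposed 24 h. Collagen III measured by ELISA; positive-direction fit relative to DMSO.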

[8] = CCTE_Mundy_HCI_hNP1_Casp3_7: CCTE's Caspase-Glo 3/7 Assay in human neuroprogenitor cells for Apoptosis, Mundy Lab (AID 2284240)
Method in brief: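 Luminescent caspase-3/7 readout, 26.5 h post-dose, in human neural progenitor cells from WA09 embryonic stem cells. Cells grew 40–44 h at 37 °C, 5% CO2 before chemical addition. Activity analysed as signal increase over DMSO baseline.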

[9] = CCTE_Mundy_HCI_hNP1_CellTiter: CCTE's Cell Titer-Glo 2 Assay in human neuroprogenitor cells for Viability, Mundy Lab (AID 2284241; active = hit-call score of the fitted dose curve at least 0.9, where 1 is the maximum)
Method in brief: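 Viability read as luminescent ATP content (CellTiter-Glo, 30 min room temperature) twenty-four hours after dosing, relative to DMSO. Cells: WA09-derived hNP1 neuroprogenitors on poly-L-ornithine/laminin, plated 40 to 44 hours before chemical.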

[10] = read-out: Interleukin 17F (IL17F), IL17F (gene 112744); test: BSK_BT_xIL17F: BioMAP Diversity Plus: BT Assay for Interleukin 17F (IL17F) Biomarker Activity (AID 2284243); details: primary human B cells with PBMC
Method in brief: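 Human PBMC co-cultured with B cells, compound exposure 24 h; secreted IL-17F quantified by Luminex xMAP, referenced to DMSO control. PBMC viability measured in parallel by Alamar Blue reduction.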

[11] = read-out: Actin alpha 1 (ACTA1), ACTA1 (gene 58); test: BSK_MyoF_ACTA1: BioMAP Diversity Plus: MyoF Assay for Actin alpha 1 (ACTA1) Biomarker Activity (AID 2284244); details: primary human lung fibroblasts
Method in brief: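 MyoF fibroblast system (human lung); a-SMA quantified via ELISA at 24 h; DMSO-normalised, gain-of-signal endpoint.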

[12] = read-out: Interleukin 2 (IL2), IL2 (gene 3558); test: BSK_BT_xIL2: BioMAP Diversity Plus: BT Assay for Interleukin 2 (IL2) Biomarker Activity (AID 2284245); details: primary human B cells with PBMC
Method in brief: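 Co-cultures of primary human B cells and PBMC are treated with chemical and sampled at 24 h. IL-2 secretion is quantified by Luminex xMAP, with DMSO-treated wells as baseline.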

[13] = read-out: Basic fibroblast growth factor (bFGF), FGF2 (gene 2247); test: BSK_MyoF_bFGF: BioMAP Diversity Plus: MyoF Assay for Basic fibroblast growth factor (bFGF) Biomarker Activity (AID 2284246); details: primary human lung fibroblasts
Method in brief: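 Fibroblasts from human lung, 24 h dosing. bFGF by ELISA; gain of signal over DMSO.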

[14] = read-out: Collagen IV, COL4A1 (gene 1282); test: BSK_MyoF_CollagenIV: BioMAP Diversity Plus: MyoF Assay for Collagen IV Biomarker Activity (AID 2284247); details: primary human lung fibroblasts
Method in brief: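 Lung fibroblasts (human primary) treated with chemicals were assayed after 24 h for Collagen IV using an ELISA, with DMSO serving as negative control and baseline for a positive-direction fit.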

[15] = read-out: Monokine induced gamma interferon (MIG), CXCL9 (gene 4283); test: BSK_KF3CT_MIG: BioMAP Diversity Plus: KF3CT Assay for Monokine induced gamma interferon (MIG) Biomarker Activity (AID 2284248); details: primary human keratinocytes with fibroblasts
Method in brief: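 Human keratinocyte–foreskin fibroblast co-culture; MIG measured by ELISA 24 h after chemical dosing, fitted upward versus DMSO. Cytotoxicity was assessed in parallel cultures by SRB total-protein staining read at 560 nm.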

[16] = read-out: Vascular cell adhesion molecule 1 (VCAM1), VCAM1 (gene 7412); test: BSK_BF4T_VCAM1: BioMAP Diversity Plus: BF4T Assay for Vascular cell adhesion molecule 1 (VCAM1) Biomarker Activity (AID 2284249); details: primary human bronchial epithelial cells with fibroblasts
Method in brief: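 Cell-surface VCAM-1 quantified by ELISA after 24 h chemical exposure of human bronchial epithelial/dermal fibroblast co-cultures, with SRB staining in parallel wells for cytotoxicity; DMSO baseline, positive-direction fitting.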

[17] = read-out: Collagen I, COL1A1 (gene 1277); test: BSK_hDFCGF_CollagenI: BioMAP Diversity Plus: hDFCGF Assay for Collagen I Biomarker Activity (AID 2284250); details: primary human foreskin fibroblasts
Method in brief: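 Readout: Collagen I by ELISA after 24 h compound treatment of primary human foreskin fibroblasts. Endpoint analysed for increases relative to DMSO; total protein by SRB in parallel wells flagged cytotoxicity.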

[18] = read-out: Plasminogen activator inhibitor-1 (PAI1), SERPINE1 (gene 5054); test: BSK_KF3CT_PAI1: BioMAP Diversity Plus: KF3CT Assay for Plasminogen activator inhibitor-1 (PAI1) Biomarker Activity (AID 2284252); details: primary human keratinocytes with fibroblasts
Method in brief: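 In this co-culture of primary human keratinocytes and foreskin fibroblasts, PAI-1 was measured by ELISA at 24 h and fitted upward from DMSO.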

[19] = read-out: Monocyte Chemoattractant Protein-1 (MCP1), CCL2 (gene 6347); test: BSK_IMphg_MCP1: BioMAP Diversity Plus: IMphg Assay for Monocyte Chemoattractant Protein-1 (MCP1) Biomarker Activity (AID 2284253); details: primary human endothelial cells with macrophages
Method in brief: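 ELISA readout of MCP-1 at 24 hours in IMphg co-cultures of venular endothelial cells and macrophages, normalised to DMSO; parallel cultures stained with sulforhodamine B for overt cytotoxicity.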

Measured: AC50

Chain of Tumor necrosis factor (Homo sapiens) (P01375 whole entry, looked up): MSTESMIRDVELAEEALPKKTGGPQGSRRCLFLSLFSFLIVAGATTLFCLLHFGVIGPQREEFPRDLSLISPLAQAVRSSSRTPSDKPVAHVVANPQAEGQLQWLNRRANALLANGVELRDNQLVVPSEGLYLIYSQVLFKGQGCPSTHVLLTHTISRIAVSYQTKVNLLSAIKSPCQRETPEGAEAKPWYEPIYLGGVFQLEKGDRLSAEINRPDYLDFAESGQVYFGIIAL

NC(=O)C(F)(F)C(F)(F)C(F)(F)C(F)(F)C(F)(F)C(F)(F)C(F)(F)F
active: [12] 30 µM
inactive: [1] | [2] | [3] | [4] | [5] | [6] | [7] | [8] | [9] | [10] | [11] | [12] | [13] | [14] | [15] | [16] | [17] | [18] | [19]

Cc1ccc(S(=O)(=O)C(I)I)cc1
active: [1] 2.97 µM | [2] 2.82 µM | [3] 2.36 µM | [4] 4.64 µM | [5] 7.94 µM | [6] 8.3 µM | [7] 10.5 µM | [10] 2.77 µM | [11] 7.35 µM | [12] 4.47 µM | [13] 12.5 µM | [14] 7.25 µM

C[Si](Cl)(Cl)CCC(F)(F)C(F)(F)C(F)(F)C(F)(F)C(F)(F)C(F)(F)F
active: [4] 3.33 µM
inactive: [1] | [2] | [3] | [4] | [5] | [6] | [10] | [11] | [12] | [13] | [14] | [15] | [16] | [17] | [18] | [19]
